GDH-TPI counter-1: GDH-TPI coupled enzyme inhibition counter-screen; GDH-TPI coupled enzyme counterscreen, NADH absorbance; inhibition, % at 4.8 µM; 360,000 tested, 1.2% active; AID 588335
BH1578 lux ind: quorum light induction in luxS cqsA deficient V. cholerae; 350,000 tested, 0.16% active; activation, % at 18.7 µM; AID 588436; V. cholerae BH1578 lux reporter, luminescence, 6 h; in the data active = activation mostly above about 9.7%, no sharp cut-off
Mtb FBA inh: inhibits M. tuberculosis FBA enzyme. 360,000 tested, 2.3% active. purified M. tuberculosis FBA, fluorescence read-out. inhibition, % at 1 µM; in the data active = inhibition above about 27%
Target sequence (P9WQA3 whole entry, looked up): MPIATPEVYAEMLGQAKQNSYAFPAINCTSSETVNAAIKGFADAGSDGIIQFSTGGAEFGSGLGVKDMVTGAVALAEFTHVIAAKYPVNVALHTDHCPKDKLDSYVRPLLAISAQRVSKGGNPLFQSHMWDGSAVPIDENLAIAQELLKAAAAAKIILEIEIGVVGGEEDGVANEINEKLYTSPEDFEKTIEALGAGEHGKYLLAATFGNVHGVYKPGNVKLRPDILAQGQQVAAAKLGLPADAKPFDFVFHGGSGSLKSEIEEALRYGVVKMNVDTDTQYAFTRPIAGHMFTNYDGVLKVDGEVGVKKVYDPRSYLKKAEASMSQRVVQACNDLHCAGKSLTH
CCHF vOTU inh: blocks the CCHF virus ovarian tumor domain protease; CCHFV vOTU protease, Pep-AMC fluorescence; inhibition, % at 11.5 µM; 370,000 tested, 0.55% active
Mtb FBA inh conf: confirmation of M. tuberculosis fructose-bisphosphate aldolase inhibitors; shares compounds with Mtb FBA inh; purified M. tuberculosis FBA, fluorescence read-out; inhibition, % at 1 µM; 5,600 tested, 78% active; AID 651616; in the data active = inhibition above about 27%
GDH-TPI counter-2: counter-screen for M. tuberculosis FBA inhibitors: GDH-TPI coupled enzyme inhibition | shares compounds with Mtb FBA inh | GDH-TPI coupled enzyme counterscreen, fluorescence | inhibition, % at 1 µM | 5,600 tested, 81% active; in the data active = inhibition above about 10%
Large screens that a line does not name were inactive (follow-up assays come after a bar, where shown). This is a sample that favours compounds with a hit; in the whole collection about 3.9% have one here. Cut-off read from the data, not from the text of the source, unless noted: active = inhibition above about 30%; inactive = the rest.

O=C(NCc1ccc2c(c1)OCO2)C1CCCCC1	none
Cc1cc(C)n(CC(O)COc2ccccc2C)n1 (stereo not given)	none
CC(C)(C)OC(=O)N1CCN(Cc2ccc(F)c(B(O)O)c2)CC1	none
C[C@H]1[C@H](NC(=O)/C(=N\OC(C)(C)C(=O)O)c2csc(N)n2)C(=O)N1S(=O)(=O)O	none (no result: GDH-TPI counter-1, BH1578 lux ind, Mtb FBA inh)
Cc1cc(=O)oc2cc(NC(=O)C(C)N3C(=O)C4CCCCC4C3=O)ccc12 (stereo not given)	Mtb FBA inh 84.7 | Mtb FBA inh conf 64.7 | GDH-TPI counter-2 34.7
COCCNC(=O)NC(=O)CN1C(=O)NC(Cc2c[nH]c3ccccc23)C1=O (stereo not given)	none
O=C(O)Cn1c(-c2ccccn2)nc2ccccc21	Mtb FBA inh 56 | Mtb FBA inh conf inactive | GDH-TPI counter-2 inactive
Cc1ccc2[nH]c3c(=O)n(Cc4ccncc4)cnc3c2c1	Mtb FBA inh 28.9 | Mtb FBA inh conf active | GDH-TPI counter-2 182.0
Cc1ccc(-c2nc(Nc3cccc(O)c3)c3ccccc3n2)cc1	none
Cc1ccc(S(=O)(=O)N(CC(=O)N=Nc2c(O)[nH]c3ccccc23)c2ccc(C)c(C)c2)cc1	none
COCCCNC(=O)COC(=O)c1ccc(-c2nc3ccccc3s2)s1	Mtb FBA inh 79.4 | Mtb FBA inh conf 94.5 | GDH-TPI counter-2 70.2
CCOC(=O)c1c(-c2ccccc2)oc2ccc(O)c(CN(C)C)c12	none
O=C(CN1C(=O)C2CC=CCC2C1=O)NC1CCCc2ccccc21 (stereo not given)	none
COc1ccc(CCNC(=O)COC(=O)c2ccc(C)s2)cc1	none
COc1ccc(C(=O)NNC2=NS(=O)(=O)c3ccccc32)cc1OC	none
CC(C)[C@H](NC(=O)c1cccc(S(=O)(=O)N2CCCC2)c1)c1nc2ccccc2[nH]1	none (no result: BH1578 lux ind)
O=C(CCCSc1nc(-c2ccco2)cc(C(F)(F)F)n1)NCc1cccs1	none
O=C(NCC1CC1)c1ccc(-c2cn[nH]c2)c2ccoc12	Mtb FBA inh 27.3 | Mtb FBA inh conf 42.7 | GDH-TPI counter-2 31.1
O=C1N=C(N2CCN(c3ccccc3)CC2)S/C1=C/c1cccs1	Mtb FBA inh 34 | Mtb FBA inh conf inactive | GDH-TPI counter-2 inactive
COC(=O)C(C)Oc1ccc(-c2nccc(-c3ccccn3)n2)cc1 (stereo not given)	Mtb FBA inh 110 | Mtb FBA inh conf 68 | GDH-TPI counter-2 60
Cc1c(C(=O)OCC(=O)NCCN2C(=O)CSC2=O)oc2c1ccc1ccccc12	Mtb FBA inh 63.4 | Mtb FBA inh conf 160.1 | GDH-TPI counter-2 134.0
COc1cccc(CN(C(=O)c2ccc([N+](=O)[O-])cc2)C2CCS(=O)(=O)C2)c1 (stereo not given)	Mtb FBA inh 63.8 | Mtb FBA inh conf 100.7 | GDH-TPI counter-2 79.4
c1ccc2cc3[nH]c(CN4CCOCC4)nc3cc2c1	Mtb FBA inh 103 | Mtb FBA inh conf inactive | GDH-TPI counter-2 inactive
CC(=O)N1c2ccc(S(=O)(=O)NCCC(=O)Nc3ccccc3C)cc2CC1C (stereo not given)	none
CCC(CCc1ccccn1)C(=O)c1ccccc1 (stereo not given)	none
CC(=O)Nc1cc(-c2ccc(F)cc2)cn2c(-c3ccc(S(C)(=O)=O)cc3)cnc12	Mtb FBA inh 57 | Mtb FBA inh conf 89 | GDH-TPI counter-2 69
Cc1cccc2nc(-c3cccnc3)c(NCCC(C)C)n12	Mtb FBA inh 29 | Mtb FBA inh conf active | GDH-TPI counter-2 active
CCOc1ccc(S(=O)(=O)N(CC(=O)NN=C2CCN(C)CC2)c2ccc(C)cc2)cc1	none
CC1(C)NC(=O)N(c2ccc([N+](=O)[O-])c(C(F)(F)F)c2)C1=O	none
Cn1c2ccc(F)cc2c2ncn(Cc3ccco3)c(=O)c21	Mtb FBA inh 32 | Mtb FBA inh conf 98 | GDH-TPI counter-2 91
CCNC(=S)Nc1cc2oc3ccccc3c2cc1OC	Mtb FBA inh 31 | Mtb FBA inh conf inactive | GDH-TPI counter-2 inactive
CC(=O)C1CCC2C3CC(C)C4=CC(=O)CCC4(C)C3C(=O)CC12C (stereo not given)	none
O=C(CN1C(=O)NC2(CCCCC2)C1=O)Nc1ccc2[nH]c(=O)[nH]c2c1	none
CCOc1ccccc1OCC(=O)Oc1ccc(C)c(C)c1	none
Cn1c(O)c(C=Nc2ccc(Cl)cc2)c(=O)n(C)c1=O	none
COc1ccc(OC)c(/C=N/NC(=O)c2c(C)nc3ccc(C)cn23)c1	Mtb FBA inh 78 | Mtb FBA inh conf 105 | GDH-TPI counter-2 88
Oc1nc(-c2ccc(Br)cc2)n2ccncc12	none
O=c1c2ccccc2nc(/C=C/c2ccc(O)cc2)n1CCc1ccccc1	none
Cn1nc(-c2ccc(Cl)cc2)c2cc(C(=O)NCC3CCCO3)sc21 (stereo not given)	Mtb FBA inh 63 | Mtb FBA inh conf 81 | GDH-TPI counter-2 57
O=C(CCCN1C(=O)S/C(=C/C=C/c2ccccc2)C1=O)Nc1ccc(C(=O)O)cc1	none
O=C1c2ccccc2NC(c2cccc(O)c2)N1c1ccccc1 (stereo not given)	Mtb FBA inh 42 | Mtb FBA inh conf 129 | GDH-TPI counter-2 107
O=C(c1cccc2ccccc12)N1CCN(CC2CC=CCC2)CC1 (stereo not given)	none
COc1ccccc1N1C(=O)c2ccccc2NC1c1ccc(O)cc1 (stereo not given)	Mtb FBA inh 42 | Mtb FBA inh conf 52 | GDH-TPI counter-2 45
Cn1nc(C(C)(C)C)cc1C(=O)N1CCCCC1c1cc(C(=O)Nc2ccccc2Cl)no1 (stereo not given)	none
Cc1ccc(-c2cc(C(=O)NCCCN3CCOCC3)c3ccccc3n2)cc1	Mtb FBA inh 49.8 | Mtb FBA inh conf inactive | GDH-TPI counter-2 inactive
CC1CCCN(C(=O)c2cc3c(=O)n4ccccc4nc3s2)C1 (stereo not given)	Mtb FBA inh 59 | Mtb FBA inh conf 50 | GDH-TPI counter-2 30
Cn1c(-c2cccc([N+](=O)[O-])c2)cnc1NCc1cccc(F)c1	none
CCOc1ccc(NC(=O)CN2CCN(C(=O)C3CCCO3)CC2)cc1 (stereo not given)	none
O=C(NC1CCCC1)C1(c2ccccc2)CCN(S(=O)(=O)c2ccccc2)CC1	none
O=c1nc2ccccn2c2ccc(S(=O)(=O)N3CCCCC3)cc12	Mtb FBA inh 99 | Mtb FBA inh conf 111 | GDH-TPI counter-2 85
Cc1cc(=O)oc2cc(NC(=O)c3cccc(S(C)(=O)=O)c3)ccc12	Mtb FBA inh 33.6 | Mtb FBA inh conf 78.6 | GDH-TPI counter-2 61.6
COc1ccc(C)cc1N(C(=O)COc1cccc(F)c1)c1nc2ccccc2s1	none
O=C(NNc1nc2cc3c(cc2s1)OCO3)c1ccc(F)cc1	none
N#Cc1c(NCCCO)nc(-c2ccccc2)c2c1CCCC2	Mtb FBA inh 51.5 | Mtb FBA inh conf 57.5 | GDH-TPI counter-2 36.3
CCN(CC)c1ccc2c(C)c(CO)c(=O)oc2c1	Mtb FBA inh 49 | Mtb FBA inh conf active | GDH-TPI counter-2 active
CCOC(=O)NN1C(=O)c2ccccc2NC1c1ccccc1 (stereo not given)	Mtb FBA inh 39 | Mtb FBA inh conf active | GDH-TPI counter-2 active
C#CCOc1ccc(C2C3=C(CC(C)(C)CC3=O)N(CC(=O)O)C3=C2C(=O)CC(C)(C)C3)cc1	Mtb FBA inh 92.2 | Mtb FBA inh conf inactive | GDH-TPI counter-2 inactive
Nc1ccc(-c2nc3cc(N)ccc3o2)cc1	GDH-TPI counter-1 34, Mtb FBA inh 37 | Mtb FBA inh conf 81 | GDH-TPI counter-2 51
CCCCCC(=O)Nc1ccc2oc(-c3cccnc3)nc2c1	Mtb FBA inh 84.0 | Mtb FBA inh conf 47.3 | GDH-TPI counter-2 43.8

High-throughput results: PubChem, several laboratories
